The values below come from the OligoGym collection.
Note: reference of the scale not given here.

In one test the target is SEMA6D. Description: pooled miR-30 sensor sort-seq; sequence = guide strand. The conditions noted are these: shRNA.
Sequence TTTTACATGATCCATAACGCTC gave a sensor-assay potency score (higher = more potent) of -0.732.

In the case of TTGAATAGTGATAGTCGACAGT, the sensor-assay potency score (higher = more potent) is -0.481.

Regarding TTTCTTTCCTTGAAGCTCCATG, the sensor-assay potency score (higher = more potent) was -0.704.

Another test has as its target SENP1. The test is described as above. The conditions noted are these: shRNA.
On to TACTGGAACTAAGACATCGAGA, for which the sensor-assay potency score (higher = more potent) is -0.808.

TTATCTGAGTAATAGCTTGGAT gave a sensor-assay potency score (higher = more potent) of 0.0199.

Sequence TTCACTGAGAACTTCATCCTGA displayed a sensor-assay potency score (higher = more potent) of 0.885.

TAATAGGTAATATTCTTCTTTC: the sensor-assay potency score (higher = more potent) was -0.79.

On to TTTACTTCGCTCCATCAGCATA, for which the sensor-assay potency score (higher = more potent) is -1.5.

TAGAGTTTGAATATCTTTGCGT: the sensor-assay potency score (higher = more potent) was determined as 0.243.

On to TTGAACTGTCTCTTCTGCTGTA, for which the sensor-assay potency score (higher = more potent) is 0.936.

In turn, TTGATTGGTCTGTCTTTGGTAA yielded a sensor-assay potency score (higher = more potent) of -0.497.

Sequence TATCAGTTAATTTATGACCTTT registered a sensor-assay potency score (higher = more potent) of 0.136.

Turning to AACAGTAACAGGAATCTCCTTT, the sensor-assay potency score (higher = more potent) is -0.105.

Regarding TATTGCAAGAGTATTCTGCAGG, the sensor-assay potency score (higher = more potent) is -0.448.

Regarding TGTACTAACATGTCGCCTCTGA, the sensor-assay potency score (higher = more potent) was 0.2.
